Source: PubChem BioAssay (EPA / NIEHS)
Inconclusive results are not listed. Calls of active or inactive are those of the source. The calls were made as follows, unless noted: active = hit-call score of the fitted dose curve at least 0.9, where 1 is the maximum; inactive = score below 0.9.

Key:
[1] = CCTE_Harrill_HTTr_Viability_MCF7: CCTE's 6-hour Cell Viability Assessment for the High-Throughput Transcriptomics (HTTr) Platform, in MCF-7 cells cultured in DMEM + 10% fetal bovine serum, Harrill Lab (AID 2284010)
Outline: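 PI exclusion, high-content imaging; 8-pt dilution series, 6 h exposure; bidirectional fit vs DMSO (neg. ctrl/baseline); gain of signal = loss of membrane integrity.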

[2] = CCTE_Harrill_HTTr_Apoptosis_MCF7: CCTE's 6-hour Apoptosis Assessment for the High-Throughput Transcriptomics (HTTr) Platform, in MCF-7 cells cultured in DMEM + 10% fetal bovine serum, Harrill Lab (AID 2284011)
Outline: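 Cells are dosed with test chemicals at eight concentrations and imaged 6 hours later for caspase-3/7 activity using a green fluorogenic detection reagent. Activity is fitted in both directions against DMSO controls.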

[3] = CCTE_Harrill_HTTr_CellCount_MCF7: CCTE's Cell Proliferation Assessment for the High-Throughput Transcriptomics (HTTr) Platform, Harrill Lab (AID 2284012; active = hit-call score of the fitted dose curve at least 0.9, where 1 is the maximum;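 also: count of Hoechst-stained nuclei per well by high-content imaging in MCF-7 cells; cells exposed to compound for six hours; intended direction is loss of nuclei count meaning fewer cells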)
Outline: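 Readout: Hoechst nuclear count by high-content imaging. MCF-7, 8-point dilution series, 6 h exposure. Bidirectional fit vs DMSO baseline.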

Measured: outcome

O=C(O)c1cccnc1
inactive: all assays above

O=Cc1ccccc1C=O
inactive: all assays above

O=C1NC(=O)C(c2ccccc2)(c2ccccc2)N1
inactive: all assays above

C/C=C/C=C/C(=O)O
inactive: all assays above

CC(=O)OC1CC(C)OC(C)O1 (stereo not drawn)
inactive: all assays above

CS(=O)(=O)c1ccc([C@@H](C[C@H]2CCC(=O)C2)C(=O)Nc2cnccn2)cc1Cl
inactive: all assays above

CCc1nc(N)nc(N)c1-c1ccc(Cl)cc1
inactive: all assays above

COC(=O)CCC(=O)OC
inactive: all assays above

C=CCCCCCCCCCCCC
inactive: all assays above

CCCCOC(=O)CCCCC(=O)OCCCC
inactive: all assays above

CC(=O)CC(c1ccccc1)c1c(O)c2ccccc2oc1=O (stereo not drawn)
inactive: all assays above

CC(=O)S[C@H](C(=O)N[C@H]1Cc2ccccc2[C@H]2CCC[C@@H](C(=O)O)N2C1=O)C(C)C
inactive: all assays above

CC(C)(C)c1ccccc1
inactive: all assays above

CCC(C)N(C)C(=O)c1cc2ccccc2c(-c2ccccc2Cl)n1 (stereo not drawn)
inactive: all assays above

CCCCCCCCCC[N+](C)(C)[O-]
inactive: all assays above

CC(=O)O
inactive: all assays above
